These results are taken from PubChem BioAssay AID602144 (Vanderbilt Specialized Chemistry Center, 2011).

SMILES strings stand for the structures. Values without a mark were called inactive. Activity calls are given as the source filed them. Rule as the data show it: active = remaining activity below about 50%; inactive = the rest.

For this experiment, the target named is Phospholipase D1 (Homo sapiens) (UniProt Q13393). The experiment is described as follows: cellular phospholipase D1 activity inhibition – Calu-1 cells, single concentration (AID 602144).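 Also: tested at 200 nM.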 As to conditions: cellular PLD1 activity, active compounds read low.
Sequence of Phospholipase D1 (Homo sapiens) (Q13393 whole entry, looked up): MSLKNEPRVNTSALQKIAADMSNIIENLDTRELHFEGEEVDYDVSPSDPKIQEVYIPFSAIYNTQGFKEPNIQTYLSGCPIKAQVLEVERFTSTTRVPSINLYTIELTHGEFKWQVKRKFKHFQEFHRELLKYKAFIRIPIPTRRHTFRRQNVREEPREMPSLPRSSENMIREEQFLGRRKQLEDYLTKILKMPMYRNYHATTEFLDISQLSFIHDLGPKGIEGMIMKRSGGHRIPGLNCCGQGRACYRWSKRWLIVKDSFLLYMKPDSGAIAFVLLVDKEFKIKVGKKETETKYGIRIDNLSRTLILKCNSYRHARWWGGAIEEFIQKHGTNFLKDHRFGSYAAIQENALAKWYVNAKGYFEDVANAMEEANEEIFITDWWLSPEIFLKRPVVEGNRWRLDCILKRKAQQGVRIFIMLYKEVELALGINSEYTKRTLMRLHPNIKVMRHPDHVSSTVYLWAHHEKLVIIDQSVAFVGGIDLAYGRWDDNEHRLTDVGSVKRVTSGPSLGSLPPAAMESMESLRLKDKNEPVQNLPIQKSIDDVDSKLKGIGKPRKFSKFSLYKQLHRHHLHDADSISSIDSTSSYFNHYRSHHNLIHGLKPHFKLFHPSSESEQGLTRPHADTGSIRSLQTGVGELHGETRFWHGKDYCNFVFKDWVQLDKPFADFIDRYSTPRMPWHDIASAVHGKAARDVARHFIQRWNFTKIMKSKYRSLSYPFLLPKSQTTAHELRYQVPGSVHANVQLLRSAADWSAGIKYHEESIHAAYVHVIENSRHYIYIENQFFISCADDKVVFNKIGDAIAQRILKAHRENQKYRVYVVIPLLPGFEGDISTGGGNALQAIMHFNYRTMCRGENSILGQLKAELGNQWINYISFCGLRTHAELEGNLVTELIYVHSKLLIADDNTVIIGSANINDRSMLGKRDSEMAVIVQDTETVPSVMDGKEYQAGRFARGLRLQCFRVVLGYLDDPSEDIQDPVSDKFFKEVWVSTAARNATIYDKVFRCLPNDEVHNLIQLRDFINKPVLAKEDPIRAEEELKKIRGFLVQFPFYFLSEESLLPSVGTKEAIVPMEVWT
Sequence of Phospholipase D1 (Homo sapiens) (Q13393 whole entry, looked up): as above
By remaining activity is commonly meant the signal under treatment as a percentage of the control signal. Regarding `O=c1[nH]c2ccccc2n1C1CCN(CCN2CCCC2)CC1`, the remaining activity is 112%.
Next, `C[C@@H](CN1CCC(n2c(=O)[nH]c3ccccc32)CC1)NC(=O)Cc1cccs1`: 101%; `O=C(NCCN1CCN(c2ccccn2)CC1)c1ccc(Cl)cc1`: 153%; `Nc1ccc(C(=O)NCCN2CCC(n3c(=O)[nH]c4ccccc43)CC2)cc1OC(F)(F)F`: 72.6%.
Consider `O=C(N[C@@H](Cc1ccccc1)CN1CCC(n2c(=O)[nH]c3ccccc32)CC1)c1ccc(F)c(F)c1`, for which the remaining activity was 90.2%.
Next, `O=C(NCCN1CCC(n2c(=O)[nH]c3ccccc32)CC1)c1cscn1`: 16.7% (active); `O=C(NCCN1CCN(c2ncccn2)CC1)c1ccc(Cl)cc1`: 80.9%; `O=C(N[C@@H](Cc1ccccc1)CN1CCC(n2c(=O)[nH]c3ccccc32)CC1)c1ccc2ccccc2c1`: 113%.
Next, `O=C(NCCN1CCC(n2c(=O)[nH]c3cc(I)ccc32)CC1)c1ccc(Cl)cc1`: 15.6% (active).
Take `O=C(NCCN1CCN(c2ccncc2)CC1)c1cc2ccccc2s1`: the remaining activity was 147%.
Next, `O=C(NCCN1CCN(c2ccncc2)CC1)c1ccc(F)cc1O`: 152%; `O=C(NCCN1CCC(C(=O)NCCc2ccccn2)CC1)c1ccc2ccccc2c1`: 101%.
Next, `O=C(NCCN1CCN(c2ccncc2)CC1)c1ccc(Cl)cc1`: 121%.
Next, `Cn1c(C2CCN(CC3(N)CCCC3)CC2)nc2ccccc21` (tested in a mixture with another compound): 95%.
Take `C[C@@H](CN1CCC(n2c(=O)[nH]c3cc(I)ccc32)CC1)NC(=O)c1ccc(Cl)cc1`: the remaining activity is 15.5% (active).
Next, `O=C1Cc2cc(CCN3CCN(c4nsc5ccccc45)CC3)c(Cl)cc2N1`: 75.1%; `O=c1[nH]c2ccccc2n1C1CCN(CCNC(=S)Nc2cccc3ccccc23)CC1`: 152%; `O=C(NCCN1CCC2(C=Cc3ccccc32)CC1)c1ccc2ccccc2c1`: 127%.
Next, `O=C(NCCN1CCC2(CCc3ccccc32)CC1)c1ccc2ccccc2c1`: 124%.
For `O=C(C1C[C@@H]1c1ccccc1)N1CCC2(CC1)C(=O)NCN2c1ccccc1` (stereo partly specified), the remaining activity is 86%.
In the case of `COc1ccc(S(=O)(=O)NCCN2CCC(n3c(=O)[nH]c4ccccc43)CC2)cc1OC`, the remaining activity was 115%.
Next, `O=C(c1ccc(Cl)cc1)N1CCC2(CC1)C(=O)NCN2c1ccccc1`: 102%; `CC(C)[C@@H](CN1CCC(n2c(=O)[nH]c3ccccc32)CC1)NC(=O)c1ccc(F)cc1`: 103%.
Next, `O=C(NCCN1CCC(n2c(=O)n(C(=O)c3ccc(Cl)cc3)c3ccccc32)CC1)c1ccc(Cl)cc1`: 27.8% (active).
Next, `Cn1c(=O)n(C2CCN(CCNC(=O)[C@H]3C[C@@H]3c3ccccc3)CC2)c2ccccc21`: 76.2%.
As for `C[C@@H](CN1CCC(n2c(=O)[nH]c3cc(-c4cccnc4)ccc32)CC1)NC(=O)[C@H]1C[C@@H]1c1ccccc1`, the remaining activity is 53.2%.
On to `CC1(C)[C@H]2CC[C@]1(CS(=O)(=O)NCCN1CCC(n3c(=O)[nH]c4ccccc43)CC1)C(=O)C2`, for which the remaining activity was 121%.
Next, `C[C@@H](CN1CCC(n2c(=O)[nH]c3cc(-c4ccc(F)c(F)c4)ccc32)CC1)NC(=O)[C@H]1C[C@@H]1c1ccccc1`: 59%; `O=C(NCCN1CCC(n2c(=O)[nH]c3ccccc32)CC1)c1ccc(Cc2ccccc2)cc1`: 91.5%; `COc1cccc(C(=O)NCCN2CCC(n3c(=O)[nH]c4ccccc43)CC2)n1`: 39.7% (active).
Next, `C[C@@H](CN1CCC2(CCc3ccccc32)CC1)NC(=O)c1ccc2ccccc2c1`: 91.4%.
Next, `CC(C)[C@@H](CN1CCC(n2c(=O)[nH]c3ccccc32)CC1)NC(=O)c1ccc2ccccc2c1`: 84.6%.
For the compound `Cc1ccc(C(=O)N[C@@H](C)CN2CCC(n3c(=O)[nH]c4cc(Br)ccc43)CC2)cc1`, the remaining activity is 13% (active).
For `C[C@@H](CN1CCC(n2c(=O)[nH]c3ccc(F)cc32)CC1)NC(=O)c1ccc(Cl)cc1`, the remaining activity is 17.7% (active).
Next, `CS(=O)(=O)N1CC2(CCN(CCNC(=O)c3ccc4ccccc4c3)CC2)c2ccccc21`: 136%; `O=C(NCCN1CCC(n2c(=O)[nH]c3ccccc32)CC1)N1c2ccccc2C=Cc2ccccc21`: 92.3%.
